# Activity calls are given as the source filed them. Rule for the calls: active = hit-call score of the fitted dose curve at least 0.9, where 1 is the maximum; inactive = score below 0.9.
# Test system: not listed separately
# Assay: ATG_CMV_CIS: Attagene CIS-FACTORIAL HepG2 Assay for human CMV (Internal Marker) (AID 2282928);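 note: endpoint acts as a background internal control marker rather than a target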
# Conditions: HepG2 CMV promoter reporter, transcription factor profiling; actives raise or lower the signal
# Procedure, shortened: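 24 h chemical treatment, HepG2 with transient multi-reporter transfection; RNA → oligo(dT) RT → PCR → 6-FAM extension → HpaI digest → CE fluorescence. Bidirectional fit, DMSO negative control.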
SMILES,outcome,AC50
ClC1=C(Cl)[C@]2(Cl)[C@@H]3[C@@H](Cl)[C@H](Cl)C[C@@H]3[C@@]1(Cl)C2(Cl)Cl,inactive,–
O=S(=O)(c1ccccc1)c1ccccc1,inactive,–
CCC(C)c1cc(C(C)(C)C)cc(-n2nc3ccccc3n2)c1O (stereo not given),inactive,–
CC1(C)C(=O)NC(=O)NC1=O,inactive,–
CC(=O)/C=C/c1ccccc1,inactive,–
c1ccc(P(c2ccccc2)c2ccccc2)cc1,inactive,–
CCOC(=O)COc1ccc(Cl)cc1Cl,inactive,–
CCN(CC)C(=S)S,–,100 µM (active)
N#Cc1cccc(C#N)c1,inactive,–
O=C1Nc2ccc(Cl)cc2C(c2ccccc2)=NC1O (stereo not given),inactive,–
N#CC(c1ccccc1)c1ccccc1,inactive,–
C[N+](C)=CCl,inactive,–

# Test system: not listed separately
# Assay: ATG_DR4_LXR_CIS: Attagene CIS-FACTORIAL HepG2 Assay for human Liver X Receptor (LXR), DR4 submotif (AID 2282929)
# Conditions: HepG2 Attagene DR4 cis-reporter, mRNA transcription; actives raise or lower the signal
# Procedure, shortened: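 Fluorescence intensity of labelled reporter cDNA fragments, separated by capillary electrophoresis, gives the signal. HepG2 cells bearing cis-regulated reporter constructs were treated 24 h; activity fitted bidirectionally relative to DMSO negative control.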
SMILES,AC50,outcome
O=C1C(Cl)=C(Cl)C(=O)C(Cl)=C1Cl,66.9 µM (active),–
N#CCCCCC#N,–,inactive
CC1CCC(=O)O1 (stereo not given),–,inactive
COc1cc(OC)c(OC)cc1C=O,–,inactive
CC(C)c1ccc(O)cc1,140 µM (active),–
C[N+](C)(C)CC(=O)[O-],–,inactive
CC(C)(c1cc(Cl)c(O)c(Cl)c1)c1cc(Cl)c(O)c(Cl)c1,33.4 µM (active),–
O=C(NCNC(=O)NC1C(=O)NC(=O)N1CO)NC1C(=O)NC(=O)N1CO (stereo not given),–,inactive
[N-]=[N+]=CC(=O)OC[C@H](N)C(=O)O,–,inactive
COCC(=O)N(c1c(C)cccc1C)N1CCOC1=O,–,inactive
CC(C)CCCCCCCOP(=O)(Oc1ccccc1)Oc1ccccc1,21.6 µM (active),–
CCC1CCC(=O)O1 (stereo not given),–,inactive
C=COCCCl,–,inactive
C=CCN(CC=C)C(=O)C(Cl)Cl,–,inactive
CC[N+](=O)[O-],–,inactive
CC(Cc1ccc(C(C)(C)C)cc1)CN1C[C@@H](C)O[C@@H](C)C1 (stereo not given in full),–,inactive
[Cl-].[Cl-].[Cl-].[Yb+3],–,inactive
CCOC(=O)N(C)N=O,–,inactive
O=CNC(N1CCN(C(NC=O)C(Cl)(Cl)Cl)CC1)C(Cl)(Cl)Cl (stereo not given),–,inactive
CCC[N+](=O)[O-],–,inactive

SMILES,AC50,outcome
CC(C)(O)C#N,–,inactive
CC(C)C#N,–,inactive
S=c1[nH]c2ccccc2[nH]1,–,inactive
CCCCCc1cc(O)cc(O)c1,154 µM (active),–
c1ccc(Nc2ccc3ccccc3c2)cc1,20.6 µM (active),–
CSc1nc(N=[N+]=[N-])nc(NC(C)C)n1,–,inactive
CC=Cc1ccc2c(c1)OCO2,–,inactive
Cc1ccc(OP(=O)(Oc2ccc(C)cc2)Oc2ccc(C)cc2)cc1 (tested in a mixture with another compound),9.36 µM (active),–
ClC1=C(Cl)[C@]2(Cl)[C@@H]3[C@@H](Cl)[C@H](Cl)C[C@@H]3[C@@]1(Cl)C2(Cl)Cl,–,inactive
O=S(=O)(c1ccccc1)c1ccccc1,–,inactive
CCC(C)c1cc(C(C)(C)C)cc(-n2nc3ccccc3n2)c1O (stereo not given),19.3 µM (active),–
CC1(C)C(=O)NC(=O)NC1=O,–,inactive
CC(=O)/C=C/c1ccccc1,78.1 µM (active),–
c1ccc(P(c2ccccc2)c2ccccc2)cc1,31.5 µM (active),–
CCOC(=O)COc1ccc(Cl)cc1Cl,–,inactive
CCN(CC)C(=S)S,–,inactive
N#Cc1cccc(C#N)c1,–,inactive
O=C1Nc2ccc(Cl)cc2C(c2ccccc2)=NC1O (stereo not given),–,inactive
N#CC(c1ccccc1)c1ccccc1,–,inactive
C[N+](C)=CCl,–,inactive

# Target: Aryl hydrocarbon receptor (Homo sapiens) (UniProt P35869)
# Assay: ATG_Ahr_CIS: Attagene CIS-FACTORIAL HepG2 Assay for human Aryl Hydrocarbon Receptor (Ahr) (AID 2282930)
# Conditions: HepG2 AhR cis-factorial reporter transcription; actives raise or lower the signal
# Procedure, shortened: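 HepG2 cells transiently transfected with cis-element-driven multiplexed reporter transcription units; endogenous transcription factor activity measured as reporter mRNA 24 h after dosing. RT-PCR, 6-FAM labelling, HpaI digestion, capillary electrophoresis; bidirectional fitting versus DMSO baseline.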
# Aryl hydrocarbon receptor (Homo sapiens), sequence (P35869 whole entry, looked up): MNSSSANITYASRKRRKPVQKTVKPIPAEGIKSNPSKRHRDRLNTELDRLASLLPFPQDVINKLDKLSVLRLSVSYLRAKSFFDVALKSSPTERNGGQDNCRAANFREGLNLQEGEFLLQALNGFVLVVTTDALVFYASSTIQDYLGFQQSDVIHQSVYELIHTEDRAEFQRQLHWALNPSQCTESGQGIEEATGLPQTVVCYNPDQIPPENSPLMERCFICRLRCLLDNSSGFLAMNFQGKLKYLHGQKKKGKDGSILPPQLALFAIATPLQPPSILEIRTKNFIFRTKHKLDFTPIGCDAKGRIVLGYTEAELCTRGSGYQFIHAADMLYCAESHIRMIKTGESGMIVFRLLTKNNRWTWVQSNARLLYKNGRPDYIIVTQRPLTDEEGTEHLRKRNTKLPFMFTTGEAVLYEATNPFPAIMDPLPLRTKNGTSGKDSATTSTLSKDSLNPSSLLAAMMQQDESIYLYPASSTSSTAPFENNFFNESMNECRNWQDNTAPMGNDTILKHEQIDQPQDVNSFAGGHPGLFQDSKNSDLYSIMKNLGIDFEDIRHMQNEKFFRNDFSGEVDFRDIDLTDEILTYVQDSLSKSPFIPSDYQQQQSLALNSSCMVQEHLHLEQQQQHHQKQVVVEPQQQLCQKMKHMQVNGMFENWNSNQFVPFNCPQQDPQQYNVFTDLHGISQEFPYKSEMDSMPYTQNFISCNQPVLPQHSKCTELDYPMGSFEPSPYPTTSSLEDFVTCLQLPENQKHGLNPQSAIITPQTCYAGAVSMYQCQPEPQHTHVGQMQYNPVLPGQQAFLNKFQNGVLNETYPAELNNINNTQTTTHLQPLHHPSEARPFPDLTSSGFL
row,SMILES,outcome
1,N#CCCCCC#N,inactive
2,CC(C)(c1cc(Cl)c(O)c(Cl)c1)c1cc(Cl)c(O)c(Cl)c1,inactive
3,O=C(NCNC(=O)NC1C(=O)NC(=O)N1CO)NC1C(=O)NC(=O)N1CO (stereo not given),inactive
4,C=CCN(CC=C)C(=O)C(Cl)Cl,inactive
5,S=c1[nH]c2ccccc2[nH]1,inactive
6,CCCCCc1cc(O)cc(O)c1,inactive
7,CCN(CC)C(=S)S,inactive
8,O=C1Nc2ccc(Cl)cc2C(c2ccccc2)=NC1O (stereo not given),inactive

# Test system: not listed separately
# Assay: ATG_AP_1_CIS: Attagene CIS-FACTORIAL HepG2 Assay for human Activator Protein 1 (AP-1) (AID 2282931)
# Conditions: HepG2 Attagene cis-factorial AP-1 reporter mRNA; actives raise or lower the signal
# Procedure, shortened: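 Multiplexed HepG2 reporter assay, 24 h dosing. mRNA induction detected by RT-PCR plus capillary electrophoresis. Activity fitted in both directions against DMSO.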
SMILES,AC50,outcome
O=C1C(Cl)=C(Cl)C(=O)C(Cl)=C1Cl,130 µM (active),–
N#CCCCCC#N,–,inactive
CC1CCC(=O)O1 (stereo not given),–,inactive
COc1cc(OC)c(OC)cc1C=O,–,inactive
CC(C)c1ccc(O)cc1,–,inactive
C[N+](C)(C)CC(=O)[O-],–,inactive
CC(C)(c1cc(Cl)c(O)c(Cl)c1)c1cc(Cl)c(O)c(Cl)c1,–,inactive
O=C(NCNC(=O)NC1C(=O)NC(=O)N1CO)NC1C(=O)NC(=O)N1CO (stereo not given),130 µM (active),–
[N-]=[N+]=CC(=O)OC[C@H](N)C(=O)O,–,inactive
COCC(=O)N(c1c(C)cccc1C)N1CCOC1=O,–,inactive
CC(C)CCCCCCCOP(=O)(Oc1ccccc1)Oc1ccccc1,33.3 µM (active),–
CCC1CCC(=O)O1 (stereo not given),–,inactive
C=COCCCl,–,inactive
C=CCN(CC=C)C(=O)C(Cl)Cl,–,inactive
CC[N+](=O)[O-],–,inactive
CC(Cc1ccc(C(C)(C)C)cc1)CN1C[C@@H](C)O[C@@H](C)C1 (stereo not given in full),40.6 µM (active),–
[Cl-].[Cl-].[Cl-].[Yb+3],–,inactive
CCOC(=O)N(C)N=O,–,inactive
O=CNC(N1CCN(C(NC=O)C(Cl)(Cl)Cl)CC1)C(Cl)(Cl)Cl (stereo not given),–,inactive
CCC[N+](=O)[O-],–,inactive

SMILES,AC50,outcome
CC(C)(O)C#N,–,inactive
CC(C)C#N,–,inactive
S=c1[nH]c2ccccc2[nH]1,–,inactive
CCCCCc1cc(O)cc(O)c1,–,inactive
c1ccc(Nc2ccc3ccccc3c2)cc1,115 µM (active),–
CSc1nc(N=[N+]=[N-])nc(NC(C)C)n1,–,inactive
CC=Cc1ccc2c(c1)OCO2,–,inactive
Cc1ccc(OP(=O)(Oc2ccc(C)cc2)Oc2ccc(C)cc2)cc1 (tested in a mixture with another compound),–,inactive
ClC1=C(Cl)[C@]2(Cl)[C@@H]3[C@@H](Cl)[C@H](Cl)C[C@@H]3[C@@]1(Cl)C2(Cl)Cl,–,inactive
O=S(=O)(c1ccccc1)c1ccccc1,–,inactive
CCC(C)c1cc(C(C)(C)C)cc(-n2nc3ccccc3n2)c1O (stereo not given),–,inactive
CC1(C)C(=O)NC(=O)NC1=O,–,inactive
CC(=O)/C=C/c1ccccc1,86.4 µM (active),–
c1ccc(P(c2ccccc2)c2ccccc2)cc1,–,inactive
CCOC(=O)COc1ccc(Cl)cc1Cl,–,inactive
CCN(CC)C(=S)S,65.5 µM (active),–
N#Cc1cccc(C#N)c1,–,inactive
O=C1Nc2ccc(Cl)cc2C(c2ccccc2)=NC1O (stereo not given),–,inactive
N#CC(c1ccccc1)c1ccccc1,–,inactive
C[N+](C)=CCl,–,inactive
